# Measurements: PubChem BioAssay (NCI)
# About 79,000 compounds went through this panel and 15% of them were active in at least one assay; those are over-represented in the sample as a whole. The source made the active and inactive calls. Cut-off read from the data, not from the text of the source: active = growth inhibition above about 70%; inactive = the rest.
# Assay: NCI Yeast Anticancer Drug Screen. Data for the mgt1 strain (AID 153)
# Conditions: S. cerevisiae mgt1 mutant growth inhibition, stronger effect = higher value
# Procedure: Growth inhibition of yeast strains with defined genetic alterations is measured as a screen for potential anti-cancer activity. Selected strains with alterations in DNA damage repair or cell cycle control were exposed to compounds and growth inhibition was measured relative to vehicle treated controls. The strain used in this assay is mgt1
Compound,growth inhibition (at 1.2 µM),growth inhibition (at 3.7 µM),growth inhibition (at 11.0 µM),growth inhibition (at 33.0 µM),growth inhibition (at 100.0 µM)
N#C/C(=C/N1C(=O)/C(=C/c2ccc([N+](=O)[O-])cc2)SC1=S)c1nc2ccccc2s1,1% (inactive),3% (inactive),5% (inactive),11% (inactive),66% (inactive)
CC[C@@]1(OC(=O)CCC(=O)O)C(=O)OCc2c1cc1n(c2=O)Cc2cc3ccccc3nc2-1,-6% (inactive),-2% (inactive),9% (inactive),59% (inactive),89% (active)
S=C1SCN(CCc2ccccc2)CN1CCc1ccccc1,1% (inactive),0% (inactive),35% (inactive),42% (inactive),26% (inactive)
O=c1[nH]cc(/C=N\Nc2ccccc2)c(=O)[nH]1,3% (inactive),-2% (inactive),21% (inactive),31% (inactive),46% (inactive)
O=C(/C=C/c1cccc2ccccc12)c1ccc(Cl)cc1,13% (inactive),11% (inactive),7% (inactive),8% (inactive),-5% (inactive)
Clc1c(Cl)c(Cl)c2n[nH]nc2c1Cl,-23% (inactive),-12% (inactive),-5% (inactive),6% (inactive),86% (active)
CC[C@@]1(OC(=O)CN(C)C)C(=O)OCc2c1cc1n(c2=O)Cc2cc3c(N)cccc3nc2-1,-2% (inactive),0% (inactive),2% (inactive),20% (inactive),39% (inactive)
O=C1NC(c2c(Cl)cccc2Cl)Nc2ccccc21 (stereo not given),-14% (inactive),-9% (inactive),5% (inactive),63% (inactive),96% (active)
